Growth data for seven compounds are collected here from PubChem BioAssay (NCI).

Among the test systems are HCT-15 colon; HT29 colon; SNB-75 CNS; SNB-19 CNS; U251 CNS; PC-3 prostate; SK-MEL-5 melanoma; UACC-62 melanoma; LOX IMVI melanoma; SK-MEL-28 melanoma; SK-MEL-2 melanoma; EKVX NSCLC; SN12C renal; UO-31 renal; TK-10 renal; ACHN renal; CAKI-1 renal; A498 renal; CCRF-CEM leukemia; MOLT-4 leukemia.
Common to all, as to test: NCI-60 one-dose screen, 48 h (100 = growth as untreated, 0 = no growth, -100 = all killed)
Conditions in all cases: 10 µM unless noted

About 83,000 compounds went through this panel and 20% of them were active in at least one assay; those are over-represented in the sample as a whole.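 Activity criterion: percent growth below 10, measured after cells in 96-well plates were exposed to a single compound concentration for 48 hours.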 A number with no mark means an inactive call. Activity calls are given as the source filed them.

For `CCC(=C(c1ccc(OCCN2CCCCCC2)cc1)c1ccc(OCCN2CCCCCC2)cc1)c1ccc(Cl)cc1`, the growth is -58.9% (active) in the assay with HCT-15 colon; -44.7% (active) in the assay on HT29 colon; 62% with SNB-75 CNS; -21.3% (active) in the assay with SNB-19 CNS; -69.8% (active) with U251 CNS; 27.7% in the assay on PC-3 prostate. The growth with SK-MEL-5 melanoma was 21.5%; with UACC-62 melanoma, -35.4% (active); with LOX IMVI melanoma, -89.6% (active); in the assay with SK-MEL-28 melanoma, -82% (active); with SK-MEL-2 melanoma, -29.9% (active); in the assay on EKVX NSCLC, 54.5%. The growth in the assay with SN12C renal was 48.3%; in the assay with UO-31 renal, 13.6%; with TK-10 renal, 114%; in the assay on ACHN renal it was 26.2%; with CAKI-1 renal it was 44.3%; in the assay with A498 renal it was 84.4%. The results for the growth in the assay with CCRF-CEM leukemia and with MOLT-4 leukemia were 3.5% (active) and 4.03% (active), respectively.

Consider `CC[C@H](CC[C@@H](C)[C@H]1CC[C@H]2[C@@H]3CC(=O)C4=CC(=O)/C(=C/c5ccc([N+](=O)[O-])cc5)C[C@]4(C)[C@H]3CC[C@]12C)C(C)C`, for which the growth in the assay with HCT-15 colon was 96.9%; in the assay with HT29 colon, 104%; in the assay on SNB-75 CNS it was 96.1%; with SNB-19 CNS it was 102%; in the assay with U251 CNS, 100%; with PC-3 prostate, 94.8%. The growth in the assay with SK-MEL-5 melanoma was 96.7%; in the assay with UACC-62 melanoma, 90.2%; in the assay on LOX IMVI melanoma it was 107%; in the assay on SK-MEL-28 melanoma, 104%; with SK-MEL-2 melanoma it was 114%; with EKVX NSCLC, 109%. For the same compound, the growth in the assay with SN12C renal is 98.4%; in the assay on UO-31 renal, 79.6%; with TK-10 renal, 104%; in the assay with ACHN renal, 93.9%; in the assay on CAKI-1 renal, 90.8%; in the assay on A498 renal, 108%. Also, the results for the growth with CCRF-CEM leukemia and in the assay with MOLT-4 leukemia were 56.1% and 84.3%, respectively.

On to `COc1cc(C(=O)c2cc(C(C)=O)c3cccc(C)n23)cc(OC)c1OC`, for which the growth was 17.9% in the assay on HCT-15 colon; 8.74% (active) in the assay with HT29 colon; 5.39% (active) in the assay with SNB-75 CNS; 39.8% in the assay with SNB-19 CNS; 30.9% with U251 CNS; 55.7% in the assay with PC-3 prostate. The growth in the assay on SK-MEL-5 melanoma is 33.3%; with UACC-62 melanoma, 23.3%; in the assay with LOX IMVI melanoma, 39.2%; in the assay on SK-MEL-28 melanoma, 61.8%; with SK-MEL-2 melanoma, -11.8% (active); with EKVX NSCLC, 53.6%. Besides, the growth in the assay with SN12C renal is 45.3%; with UO-31 renal, 45.2%; with TK-10 renal it was 78.6%; with ACHN renal, 51.4%; in the assay on CAKI-1 renal it was 33.5%; in the assay on A498 renal, 21.9%. Besides, the growth was 44.1% with CCRF-CEM leukemia and 38.6% in the assay on MOLT-4 leukemia.

On to `NS(=O)(=O)c1ccc(Nc2nc(N/N=C/c3ccc4c(c3)OCO4)nc(Nc3ccccc3)n2)cc1`, for which the growth in the assay with HCT-15 colon was 82.7%; with HT29 colon, 40.2%; in the assay with SNB-75 CNS, 53.6%; with SNB-19 CNS, 55.8%; in the assay with U251 CNS, 55.4%; in the assay with PC-3 prostate, 59.1%. Besides, the growth in the assay with SK-MEL-5 melanoma was 54.3%; in the assay with UACC-62 melanoma it was 78.4%; with LOX IMVI melanoma it was 26.7%; in the assay on SK-MEL-28 melanoma it was 67.5%; in the assay with SK-MEL-2 melanoma, 55.8%; in the assay on EKVX NSCLC it was 73.2%. Further, the growth with SN12C renal was 54.3%; with UO-31 renal it was 76.8%; in the assay on TK-10 renal, 96.6%; with ACHN renal, 57.8%; in the assay on CAKI-1 renal it was 45.4%; in the assay with A498 renal it was 51.1%. Moreover, the values for the growth with CCRF-CEM leukemia and in the assay on MOLT-4 leukemia were 16.3% and 11.2%, respectively.

For the compound `Cc1ccc(C(=O)Nc2ccc(CNCCN3CCNCC3)c(C(F)(F)F)c2)cc1C#Cc1cnc2cccnn12`, the growth in the assay on HCT-15 colon is 14.1%; in the assay on HT29 colon, 5.76% (active); in the assay on SNB-75 CNS it was 42.5%; with SNB-19 CNS, 8.65% (active); in the assay on U251 CNS, -6.31% (active); in the assay on PC-3 prostate, 23.8%. Moreover, the growth in the assay with SK-MEL-5 melanoma was -87.1% (active); in the assay on UACC-62 melanoma, -41% (active); in the assay with LOX IMVI melanoma it was -86.1% (active); in the assay on SK-MEL-28 melanoma it was -68% (active); in the assay on SK-MEL-2 melanoma it was 64%; with EKVX NSCLC, 29.6%. The growth is 76.2% with SN12C renal; 76.7% with UO-31 renal; 129% with TK-10 renal; 57% with ACHN renal; 75.9% in the assay with CAKI-1 renal; -33.4% (active) with A498 renal. The growth with CCRF-CEM leukemia was -39.7% (active); in the assay with MOLT-4 leukemia, -49.5% (active).

With `CCc1cc(OC(=O)N2CCN(CCC(C)(COC(C)(C)C)COC(C)(C)C)CC2)ccc1Nc1cc(-c2ccc(-n3cccn3)cc2)[nH]n1`, the growth with HCT-15 colon is 65.9%; with HT29 colon, 47.3%; in the assay on SNB-75 CNS, 48.7%; in the assay on SNB-19 CNS it was 86.2%; in the assay with U251 CNS it was 74.9%; with PC-3 prostate, 53.9%. Also, the growth with SK-MEL-5 melanoma was 90.8%; in the assay with UACC-62 melanoma, 85.8%; in the assay on LOX IMVI melanoma, 104%; in the assay on SK-MEL-28 melanoma, 96.6%; in the assay on SK-MEL-2 melanoma, 102%; in the assay on EKVX NSCLC, 66.1%. For the same compound, the growth in the assay with SN12C renal was 62.1%; with UO-31 renal, 81.3%; in the assay with TK-10 renal it was 103%; with ACHN renal, 81%; in the assay with CAKI-1 renal, 64.9%; in the assay on A498 renal, 81.2%. Moreover, the values for the growth in the assay with CCRF-CEM leukemia and with MOLT-4 leukemia were 56.7% and 52.9%, respectively.

For the compound `Brc1cccc(-c2cc(-c3cnc4c(c3)OCCO4)n[nH]2)c1`, the growth in the assay with HCT-15 colon was 21.1%; with HT29 colon, 18.8%; with SNB-75 CNS, 46.9%; in the assay on SNB-19 CNS, 59.8%; in the assay on U251 CNS, 43.3%; in the assay on PC-3 prostate it was 79.1%. The growth in the assay on SK-MEL-5 melanoma is 24.2%; in the assay on UACC-62 melanoma, 55.5%; with LOX IMVI melanoma it was 37.1%; with SK-MEL-28 melanoma, 59%; in the assay on SK-MEL-2 melanoma, 52.1%; in the assay with EKVX NSCLC, 50.4%. The growth with SN12C renal is 62.8%; in the assay on UO-31 renal it was 51%; with TK-10 renal, 89.9%; in the assay on ACHN renal it was 51.6%; in the assay on CAKI-1 renal, 51.8%; in the assay on A498 renal, 50.6%. In addition, the growth was 36.7% in the assay on CCRF-CEM leukemia and 34.1% in the assay with MOLT-4 leukemia.
